# GLP1R inv ag: qHTS of GLP-1 Receptor Inverse Agonists (Inhibition Mode) | Glucagon-like peptide 1 receptor (Homo sapiens), P43220 | HEK293 GLP-1R CRE-luciferase, luminescence, 24 h; GLP-1R form is constitutively active | Potency, µM (series often up to 38.3 µM), most hits filed as inhibitors | 1.6% of 410,000 active | AID 624417, 2012; further: nearly all actives have a fitted effect of over 55% in size
#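 Cells are plated, allowed 12 hours at 37 deg C, then treated with compounds for 24 hr before luciferase detection reagent is added and luminescence is read after 12 min at room temperature. The HEK293 line carries constitutively active GLP-1R with a cAMP-responsive reporter.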
# DRD3 antagonist: qHTS of D3 Dopamine Receptor Antagonist: qHTS. D3R cells, DiscoveRx beta-arrestin luminescence, antagonist mode; stronger effect = lower value. 2.5% of 360,000 active. D(3) dopamine receptor (Homo sapiens), P35462. max response, negative = inhibition, %; in the data active means max response below about -50%; inconclusive means no clear call, values can overlap the other calls
# Target sequence (P35462 whole entry, looked up): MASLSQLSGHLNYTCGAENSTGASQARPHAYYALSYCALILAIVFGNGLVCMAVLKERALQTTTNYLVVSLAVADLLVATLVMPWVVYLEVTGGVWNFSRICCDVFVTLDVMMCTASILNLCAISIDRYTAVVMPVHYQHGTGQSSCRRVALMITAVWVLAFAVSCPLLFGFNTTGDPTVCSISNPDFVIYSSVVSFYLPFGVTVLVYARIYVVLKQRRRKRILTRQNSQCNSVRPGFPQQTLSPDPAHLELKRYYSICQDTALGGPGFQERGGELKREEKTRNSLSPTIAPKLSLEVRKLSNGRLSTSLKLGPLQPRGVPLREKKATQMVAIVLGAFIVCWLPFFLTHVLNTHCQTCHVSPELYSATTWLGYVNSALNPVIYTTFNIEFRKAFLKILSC
#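 Cells expressing the human receptor were seeded at 1500 cells/well, incubated overnight at 37 degrees C in 5% CO2, then exposed to library compounds with dopamine controls for 90 minutes at 37 degrees C before luminescent detection.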
# GLP1R ag: qHTS of GLP-1 Receptor Agonists | HEK293 GLP-1R CRE-luciferase, luminescence, 4-6 h; cells express a hypersensitive GLP-1R form | 0.007% of 380,000 active | Potency, µM (series often up to 45.6 µM), most hits filed as activators | Glucagon-like peptide 1 receptor (Homo sapiens), P43220
# D3 ag: qHTS of D3 Dopamine Receptor Agonist: qHTS | D(3) dopamine receptor (Homo sapiens), P35462 | D3R DiscoveRx beta-arrestin cells, luminescence, 90 min | max activation, % | 0.58% of 410,000 active | AID 652048, 2013; in the data active means max activation above about 30%
#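 Cells at 1500/well, incubated overnight, then treated with pinned compounds (dopamine as control) for 90 min at 37 degrees C. DiscoveRx reagent added for 30 - 60 minutes at room temperature; luminescence read.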
# Numbers stand for hits; n = inactive; u = inconclusive; x = no result given. The list is not random: actives were taken first. Their share in the collection is about 4.3%. Unless noted, the call rests on the fitted dose curve; in most records, active means well fitted curve in the direction sought with a large enough effect; inconclusive means small, poorly fitted or top-dose-only effect, or another doubt; inactive means no such curve, though single readings can be large; an effect the other way counts as inactive or inconclusive.
SMILES,GLP1R inv ag,DRD3 antagonist,GLP1R ag,D3 ag
O=C1c2ccccc2C(=O)N1CCc1csc(-c2ccc(F)cc2)n1,n,n,n,30.2
CCN(c1ccc(C)cc1C)S(=O)(=O)c1nnc(NC(=O)CC(C)C)s1,n,x,x,n
COc1ccc(CNC(=S)N/N=C(\C)c2ccc(OC)cc2)cc1,u,n,n,n
COc1cc(/C=C/c2ccc3c(Br)cc(Br)c(O)c3n2)ccc1O,7.9µM,-91,n,n
O=C(N/N=C/c1c[nH]c2ccccc12)c1cc(-c2ccc(-c3ccccc3)cc2)n[nH]1,u,n,n,34.9
CC(C)c1ccc(S(=O)(=O)c2nnn3c2nc(NCCc2ccccc2)c2sccc23)cc1,n,x,x,n
COc1ccc2c(c1)Sc1ccccc1N2CCN(C)C,u,-81.1,n,n
Cc1ccc(S(=O)(=O)c2nc(S(C)(=O)=O)sc2N(C)Cc2ccccc2)cc1,n,x,x,n
CCOC(=O)N1CCN(c2c(NCCc3ccccc3)c(=O)c2=O)CC1,n,n,n,n
Cc1oc2c(c1C(=O)c1ccccc1)C(=O)C(=O)c1ccccc1-2,4.5µM,u,n,n
CN1CCN(c2nc3c(S(=O)(=O)c4ccc(Br)cc4)nnn3c3ccsc23)CC1,n,x,x,n
CC(=O)Nc1cccc(C(=O)NCc2ccc3c(c2)CCN3C(=O)c2ccc(F)cc2)c1,n,x,x,n
COc1ccc(-c2cc(C3CCN(Cc4cccc(C(F)(F)F)c4)CC3)[nH]n2)cc1,5µM,n,n,n
CCOc1ccc(Cl)cc1CNCCNCCO,n,u,n,n
CC(NC(=O)NC1CCCCC1)C(c1cccs1)N1CCN(Cc2ccccc2)CC1 (stereo not given),u,n,n,n
Cc1ccc(NC(=O)C2(C)CCN2C(=O)c2ccccc2CCc2ccccc2)cc1C (stereo not given),2.82µM,n,n,n
CCCCN(CCCNc1ncnc2nc[nH]c12)c1ccccc1,10µM,n,n,n
COc1ccc2c(c1)CC(C(=O)Nc1cc(OC)c(OC)c(OC)c1)CO2 (stereo not given),n,x,x,n
CCCc1cc(=O)[nH]c(Nc2cc(C)ccc2OC)n1,u,x,x,n
c1cnc2cc3c(cc2n1)C1CNCC3C1,x,x,n,n
COc1cc(NC(=O)Cn2c(=O)n(-c3ccccc3)c(=O)c3c4c(sc32)CCCC4)cc(OC)c1,n,x,n,n
O=C(NC1CCCCC1)c1n[nH]c2c1CCCCC2,2.51µM,n,n,n
Cc1ccc(N(CC(=O)NCCc2ccccc2)S(=O)(=O)N(C)C)cc1,n,x,n,n
COc1ccc2nc(N(Cc3cccnc3)C(=O)c3ccco3)sc2c1,n,x,x,n
Cc1cc(=O)[nH]c(SCC(=O)N2CCN(C(c3ccccc3)c3ccccc3)CC2)n1,5.6µM,n,n,n
SMILES,GLP1R inv ag,DRD3 antagonist,GLP1R ag,D3 ag
CCOC(=O)c1c(Oc2ccc(OC)cc2)nnc(-c2ccccc2)c1-c1ccccc1,u,x,x,n
Cc1ccc(Cl)cc1NC(=O)Nc1nnc(N2CCCC(C)C2)s1 (stereo not given),n,x,x,n
CN(C1=C(NC(=O)c2ccccc2)C(=O)c2ccccc2C1=O)C1CCS(=O)(=O)C1 (stereo not given),u,-54,n,n
COc1ccc(NC(=O)c2cccc(N3C(=O)NC4CC3(C)Oc3ccccc34)c2)cc1 (stereo not given),4µM,n,n,n
COc1cc(NC(=O)c2ccnc(N)c2)cc(C(=O)Nc2cccc(C(F)(F)F)c2)c1,n,n,n,n
Cc1ccc(CN(C(=O)c2ccc(F)cc2)c2ccccn2)o1,n,x,x,n
O=C(NCCCN1CCOCC1)c1ccc2c(=O)n(Cc3ccc(Cl)cc3)c(=S)[nH]c2c1,2µM,n,n,n
O=C(Cc1ccc(Cl)cc1)NN1C(=O)c2ccccc2C1=O,n,n,n,n
O=C(NCc1ccc(Cl)cc1)c1ccc2c(c1)NC(=O)C(CS(=O)(=O)Cc1ccc(F)cc1Cl)N2 (stereo not given),n,x,x,n
C=C(C)COc1ccc(-c2[nH]ncc2-c2ccccc2OC)c(O)c1,u,-63.2,n,n
CCOc1ccccc1N1CCN(Cc2ccc(Br)s2)CC1,n,-95,n,n
O=C/C(=C\Nc1ccc(Cl)cn1)c1nc2cc(Cl)ccc2o1,n,n,n,n
CC(C)(C)c1ccc(CSC2=Nc3ccccc3C3=NC(CC(=O)NCc4cccs4)C(=O)N23)cc1 (stereo not given),10µM,x,x,n
COc1ccc(/C=C/c2ccc3cccc(O)c3n2)cc1Br,n,u,n,n
COC(=O)c1c(-c2cccs2)csc1NC(=O)c1cc(OC)c(OC)c(OC)c1,n,x,x,36
Cc1cc(S(=O)(=O)Nc2ccc(-c3ccc(N4CCCCCC4)nn3)cc2)c(C)cc1Cl,7.9µM,x,x,n
COc1ccc(OC)c(NC(=S)N(CCc2c(C)[nH]c3ccc(C)cc23)Cc2cccs2)c1,11.2µM,n,n,n
O=C(Cc1ccc(F)cc1)N1CCC(CC2CC(c3ccc(Cl)cc3)=NO2)(C(=O)NCC2CCCCC2)CC1 (stereo not given),u,n,n,n
CCOC(=O)C1CCN(c2ccccc2CN2CCN(c3ccccc3OCC)CC2)CC1,n,-75,n,n
C#CCN(CC(=O)OCC)S(=O)(=O)CCNC1CC1,n,n,n,n
O=C(Nc1ccccc1)N1CCN(C(=O)c2nsc3ccccc23)CC1,n,x,x,n
CCCn1nc2cc(C(=O)N(CC)c3ccc(OC)cc3)ccc2c1OCC,u,n,n,48.7
Cc1ccccc1OCCNCC(C)O (stereo not given),u,-57,n,n
COc1cc(/C=N/N2CCCCC2)cc([N+](=O)[O-])c1O,n,-65,n,n
COc1cccc(NC(=O)c2ccc(NCCCN3CC(C)CC(C)C3)c([N+](=O)[O-])c2)c1 (stereo not given),u,u,n,n
Cc1cccc(NC(=S)NNc2ncc(C(F)(F)F)cc2Cl)c1,n,-64,n,n
CN1/C(=C/C=C/c2n(C)c3cc([N+](=O)[O-])c([N+](=O)[O-])cc3[n+]2C)C(C)(C)c2ccccc21,u,-57,n,n
O=C(NCc1cccnc1)c1nc(-c2ccc(C(F)(F)F)cc2)no1,n,-59,n,n
Cc1n[nH]c(=S)n1/N=C/c1ccccc1OCc1ccc(Cl)cc1Cl,n,n,n,31
CCN(CC)S(=O)(=O)c1ccc2oc(C(=O)NCc3ccc(F)cc3)c(C)c2c1,3.5µM,n,n,n

# Compound activity (PubChem BioAssay)
